# Screening results from PubChem.
# Abeta rescue = compounds reversing amyloid beta toxicity in yeast | 410,000 tested, 0.063% active | yeast expressing A-beta42, growth rescue, OD600, 48 h; response scale: 0% DMSO, 100% iron-clioquinol control | Potency, µM (highest dose often 46.1 µM), hits mostly activators; note: nearly all actives have a fitted effect of over 55% in size
#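 Yeast A-beta toxicity model in growth medium with pinned compounds, 48 h at 30 C; growth read as absorbance at 600 nm. Normalized to FeCl3/clioquinol equimolar mix (positive) and DMSO (negative).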
# TDP-43 yeast inh = TDP-43 toxicity inhibition in yeast; TDP-43 expressing yeast growth rescue, BacTiter-Glo, 24 h; Potency, µM (doses to about 46.1 µM), without a hit: at the top dose growth rescue (activation), usual class: activators; 410,000 tested, 1.8% active; note: % of control where 0% means no effect; nearly all actives have a fitted effect of over 50% in size
#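 Yeast cells expressing TDP-43 under galactose induction are exposed to compounds for 24 hr at 30 deg C. BacTiter-Glo luminescence measures growth, so protective compounds score as activators.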
# Chronic BCR inh = chronic active BCR signaling inhibition. ABC-DLBCL IkBa-CBG/CBR reporter, luminescence ratio, 4 h. Potency, µM (series often up to 46.1 µM), inactives show at the highest dose activity change, negative = inhibition, most hits filed as inhibitors. 340,000 tested, 0.05% active. AID 493014; active = well fitted inhibition curve with a large enough effect in the signal ratio, with a control signal flat, not every such curve was filed as active; inconclusive = small, poorly fitted or top-dose-only effect, or effect the other way, or a change in a side signal; the % refers to the signal ratio;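 note: plate controls were basal doxycycline-induced cells for no effect and cells given 10 µM MG132 for full effect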
#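 TMD8 human ABC-DLBCL cells with doxycycline-inducible IκBα–green luciferase fusion and unfused red luciferase, in 0.5% FBS medium; compounds up to 46 uM, 4 h at 37C. Green/red luminescence ratio, filter-overlap corrected, fitted to concentration-response curves.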
# uPA surface inh = cell surface uPA generation inhibition | cell surface uPA generation assay, qHTS | Potency, µM (doses to about 38.3 µM), for the others: at the top dose activity change, negative = inhibition, hits mostly inhibitors | 330,000 tested, 0.31% active; active = well fitted inhibition curve with a large enough effect; inconclusive = small, poorly fitted or top-dose-only effect; inactive = no such curve, though single readings can be large or run the other way; tested in mouse RAW 264.7 cells; note: % is set by controls: 0 for no effect and ±100 for the full control effect; nearly all actives have a fitted effect of over 55% in size
# FUS yeast rescue = suppressors of FUS proteinopathy in yeast; AID 1347120; S. cerevisiae FUS-expressing, growth rescue, OD600, 24 h; 390,000 tested, 0.24% active; Potency, µM (highest dose often 76.6 µM), usual class: activators;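 note: plate controls were DMSO vehicle for no effect and reference control for full effect; nearly all actives have a fitted effect of over 55% in size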
#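 Yeast FUS proteinopathy model; galactose-induced FUS (2%), starting OD 0.005. Cpds in dilution series, 24hr, 30C, 99% humidity. Abs 600 nm growth. Pos ctrl CP55940 (top 92uM final); neg ctrl DMSO.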
# aSyn yeast inh = inhibitors of alpha-synuclein toxicity in yeast; 370,000 tested, 0.14% active; AID 652106; Potency, µM (top dose mostly 46.1 µM), for inactives: at the highest dose growth rescue (activation), most hits filed as activators; Yeast expressing alpha-synuclein, growth rescue, BacTiter-Glo, 24 h; note: % of control where 0% means no effect; nearly all actives have a fitted effect of over 65% in size
#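 Screening used galactose-induced yeast with toxic alpha-synuclein levels, exposed to compound for 24 hr at 30 deg C. Cell growth, read with BacTiter-Glo luminescence, gave the measured signal.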
# * hit, by the source's call; i = inactive; u = inconclusive; x = no result shown; [ ] = remark or other dose. The list is not random: actives were taken first. Their share in the collection is about 2.3%. Unless noted, calls come from the whole dose curve; as a rule, active = well fitted curve in the direction sought with a large enough effect; inconclusive = small, poorly fitted or top-dose-only effect, or another doubt; inactive = no such curve, though single readings can be large; an effect the other way counts as inactive or inconclusive. Potency is the fitted concentration of half-maximal effect.
SMILES,Abeta rescue,TDP-43 yeast inh,Chronic BCR inh,uPA surface inh,FUS yeast rescue,aSyn yeast inh
O=C1OC(Nc2ccc(F)cc2F)c2ccccc21 (stereo unspecified),i,-4.1%,0.3%,0.6%,i,-5.0%
Cc1ccccc1-n1nnnc1SC(C)C(=O)NC1CCCc2ccccc21 (stereo unspecified),i,17.0%,-0.7%,0.9%,x,-2.4%
CCCCC(CC)CNC(=O)c1[nH]c(C)c(C(C)=O)c1C (stereo unspecified),i,12.6µM*,0.7%,-14.3%,i,-1.2%
CCC(=O)Nc1cc(C(=O)OC(C(=O)c2ccc(C)c(C)c2)c2ccccc2)ccc1C (stereo unspecified),i,-0.1%,2.7%,-3.1%,10µM*,-0.5%
Cc1ccccc1CNc1nc(N(C)C)nc2c1cnn2C,i,20µM*,x,x,i,x
O=C(Nc1ccc(Cl)cn1)C1C(c2ccccc2)C1(Cl)Cl (stereo unspecified),i,12.6µM*,26.2%,0.9%,i,-11.1%
COc1ccccc1CN1CC(C(=O)N(C)Cc2nc(C)cs2)CCC1=O (stereo unspecified),i,-0.1%,2.2%,-8.6%,i,1.1%
CCn1cnc2c1c(=O)n(Cc1cccc(Br)c1)c(=O)n2Cc1ccccc1,i,22.4µM*,8.5%,-7.0%,i,-0.4%
COc1cc(/C=N/N2C(=O)c3ccccc3NC2(C)c2cccc([N+](=O)[O-])c2)cc(Br)c1O (stereo unspecified),i,5.5%,u,-9.8%,i,-7.5%
CN(C)c1ccc2c(=O)c3ccccc3oc2n1,i,15.8µM*,x,x,i,u
COC(=O)[C@H](CCSC)NC(=O)Cn1cnc(C(=O)Nc2ccc(C)c(C)c2)n1,i,-0.3%,-5.9%,10µM*,i,-1.5%
N#C/C(=C\c1cccs1)C(=O)c1ccccc1Cl,i,-75.4%,u,u,i,14.1%
O=C(c1cc2ccc3cccnc3c2[nH]1)N1CCN(c2cccc(Cl)c2)CC1,i,12.6µM*,u,x,u,x
CCOC(=O)C1=C(C)N=c2s/c(=C\c3ccc(OCC(=O)O)cc3)c(=O)n2C1c1ccccc1 (stereo unspecified),i,-3.4%,2.0%,1.0%,u,0.0%
Cc1c(C(=O)N2CC(C(=O)N3CCCCC3)Oc3ccccc32)oc2ccccc12 (stereo unspecified),i,u,-3.6%,-3.3%,i,10.7%
Cc1c(O)cc2c(c1O)C(=O)CC(c1ccccc1)O2 (stereo unspecified),i,10.9%,10.6%,-37.1%,i,-1.3%
COc1ccccc1NC(=O)C1CCCN(c2ncnc3c2nc2n3CCCCC2)C1 (stereo unspecified),i,u,-1.6%,2.1%,i,7.6%
Cc1ccc(NC(=O)Nc2ccnc(-c3cccnc3)n2)cc1,i,12.9%,14.2%,24.5%,i,-3.1%
CCc1ccccc1NS(=O)(=O)c1ccc(-c2coc(C)n2)cc1,i,12.6µM*,x,x,i,0.3%
Cc1cc(C)cc(OCC(=O)N2CCC(c3nc4ccccc4s3)CC2)c1,i,u,x,x,u,x
O=C(c1cccc(S(=O)(=O)N2CCCCC2)c1)N1CCc2ccccc21,i,-6.6%,0.1%,-1.2%,2.82µM*,4.2%
CN(CC(=O)Nc1ccncc1)S(=O)(=O)c1ccc(Cl)cc1,i,-12.1%,-0.3%,x,i,6.6%
Cc1ccccc1C(=O)N1CCC(C(=O)N2CCCc3ccccc32)CC1,i,0.0%,-3.8%,-5.4%,x,6.6%
O=C(NCc1cccs1)c1csc([C@H]2C[C@H](O)[C@@H](CO)O2)n1,i,4.3%,x,x,i,-7.3%
Clc1ccccc1C1=CC(c2ccco2)n2ncnc2N1 (stereo unspecified),i,14.1µM*,3.8%,-5.3%,i,-3.3%
SMILES,Abeta rescue,TDP-43 yeast inh,Chronic BCR inh,uPA surface inh,FUS yeast rescue,aSyn yeast inh
O=C(COC(=O)Cc1ccccc1F)Nc1ccc(Cl)cn1,i,1.9%,u,-2.5%,i,-0.2%
c1ccc(Sc2nc(N3CCCCC3)nc(N3CCCCC3)n2)nc1,i,15.8µM*,x,-17.1%,i,-0.6%
COc1ccc(CNC(=O)Cc2ccc(NC(=O)C3=C(C)OCCS3)cc2)cc1,x,11.7%,20µM*,u,i,-7.4%
COC(=O)C1=C2SC(C)C(=O)N2C(N)=C(C#N)C1c1ccc(OC)c(OC)c1 (stereo unspecified),i,19.2%,-2.1%,7.8%,i,7.7%
COC(=O)c1cc2oc3ccccc3c2n1Cc1ccc(C)cc1,i,8.1%,x,x,i,x
COc1ccccc1C(CNC(=O)c1cc(S(=O)(=O)N2CCOCC2)ccc1C)N1CCCC1 (stereo unspecified),i,14.3%,-1.2%,2.5%,i,0.2%
Cc1sc2ncnc(N3CCC(C(=O)Nc4cc(S(C)(=O)=O)ccc4Cl)CC3)c2c1C,i,2.0%,-11.2%,4.8%,i,0.2%
O=C(CSc1nnnn1-c1cccc2c1CCCC2)N1CCOCC1,i,4.2%,3.2%,8.2%,i,11.7%
COc1ccc(CNC(=O)CN2CCSc3ccccc32)c(OC)c1,i,u,x,x,i,-11.4%
Cc1ccccc1Oc1ncnc2sccc12,i,11.2µM*,u,-2.7%,i,-15.5%
Cc1ccc(NC(=O)c2cc(S(=O)(=O)NCCC3=CCCCC3)ccc2F)cc1,i,22.4µM*,u,u,x,9.1%
COc1cc(OC)c(NC(=O)C(NS(=O)(=O)c2cccc3nsnc23)c2ccccc2)cc1Cl (stereo unspecified),i,7.4%,x,x,22.4µM*,x
COc1cccc(-c2sc3ccc(OC)cc3c2C#CC(C)(C)O)c1,i,17.8µM*,u,-20.2%,u,-21.5%
Cc1ccc(NC(=S)NCc2ccccc2)cc1C,i,12.6µM*,x,10.1%,i,11.6%
O=C1CC(Sc2ncccn2)C(=O)N1c1ccccc1 (stereo unspecified),i,-9.6%,-0.7%,2.0%,i,-2.6%
Cc1ccc(Nc2nc(CSc3nnc(-c4ccccc4)n3C)cs2)cc1,i,17.8µM*,u,-4.8%,i,10.4%
Cc1cccc(C(=O)OCc2cc(=O)n3ccsc3n2)c1,i,17.8µM*,x,x,i,x
O=C(c1cc2cc(F)ccc2[nH]1)N1CCCC(Nc2ccc(F)cc2)C1 (stereo unspecified),i,17.8µM*,-7.2%,4.3%,i,2.8%
